{
  "source": "PubChem BioAssay (Tox21)",
  "note": "Inconclusive results are not listed. Active and inactive are the calls of the source. The call rests on the fitted dose curve. On the % scale 0 is the no-effect control and ±100 the full control effect.",
  "data": [
    {"assay": "qHTS assay to identify small molecule antagonists of the estrogen receptor alpha (ER-alpha) signaling pathway using the BG1 cell line (AID 743080);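 further: BG1 cells stimulated with 17beta-estradiol alongside compound; nearly all actives have a fitted effect of over 25% in size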", "details": "BG1Luc4E2 ERE-luciferase antagonist mode, luminescence; series mostly up to 70.3 µM; activity change, negative = inhibition: at the top concentration", "from_the_text": "National Center for Advancing Translational Sciences [NCATS]\nNIH Chemical Genomics Center [NCGC]\nU.S. Environmental Protection Agency [EPA]\nNational Institutes of Environmental Health Sciences [NIEHS]\nNational Toxicology Program [NTP]\nU.S. Food and Drug Administration [FDA]\nEstrogen receptor (ER), a nuclear hormone receptor, plays an important role in development, metabolic homeostasis and reproduction. Endocrine disrupting chemicals (EDCs) and their interactions with steroid hormone receptors like ER causes disruption of normal endocrine function. Therefore, it is important to understand the effect of environmental chemicals on the ER signaling pathway. To identify ER antagonists, BG1-Luc-4E2 cell line (provided by Dr. Michael Denison from University of California) has been used to screen the Tox21 10K compound library. BG1Luc4E2 cell line endogenously expresses full-length ER-alpha and is stably transfected with a plasmid containing four estrogen responsive elements (ERE) upstream of a luciferase reporter gene.\nTox21 Assay Protocol Summary:\nBG1-Luc-4E2 cells were cultured in phenol red free assay medium containing 10% charcoal stripped FBS for 5 days before the assay was performed. The cells were dispensed at 4,000 cells/4 uL of assay medium per well into white wall/solid-bottom 1536-well plates using a Multidrop Combi (ThermoFisher Scientific, Waltham, MA) dispenser. The assay plates were incubated at a 37C and 5% CO2 for 24 h, and then 23 nL of compounds dissolved in DMSO, positive controls or DMSO only was transferred to the assay plate using a Pintool station (Kalypsys, San Diego, CA), followed by addition of 1 uL of 17beta-estradiol in assay medium using a Flying Reagent Dispenser (Aurora Discovery, San Diego, CA). After the plates were incubated at 37 C and 5% CO2 for 21.5 h, 1 uL of CellTiter-Fluor reagent (Promega, Madison, WI) of measuring cytotoxicity was added using Flying Reagent Dispenser (FRD) to each well. The assay plates were incubated at 37 C and 5% CO2 for additional 30 min and the fluorescence intensity was quantified by a ViewLux plate reader (PerkinElmer, Shelton, CT). For measuring luciferase reporter gene activity, 4 uL of ONE-Glo reagent (Promega) was added to each plate using an FRD and luminescence was quantified by a ViewLux plate reader after 30 min incubation at room temperature.", "values": [
      {"molecule": "CN(C)CCOCCN(C)CCO", "activity change, negative = inhibition": "-3.04% (inactive)"},
      {"molecule": "Cc1nc2ccccc2c(=O)o1", "activity change, negative = inhibition": "7.02% [at 95 µM] (inactive)"},
      {"molecule": "Cc1c(C(C)C)c(=O)n(-c2ccccc2)n1C", "activity change, negative = inhibition": "-5.61% (inactive)"},
      {"molecule": "CC(=O)OC(C)c1ccccc1", "note": "(stereo not given)", "activity change, negative = inhibition": "-8.17% (inactive)"},
      {"molecule": "CC(C)(C)c1ccc(C=O)cc1", "activity change, negative = inhibition": "2.02% (inactive)"},
      {"molecule": "CCCCOC(=O)[C@@H](C)Oc1ccc(Oc2ccc(C(F)(F)F)cn2)cc1", "activity change, negative = inhibition": "1.2% [at 95 µM] (inactive)"},
      {"molecule": "CCCCCCCCCCC", "activity change, negative = inhibition": "-0.218% (inactive)"},
      {"molecule": "CC1=CC[C@H](CC=O)C1(C)C", "activity change, negative = inhibition": "0.368% (inactive)"},
      {"molecule": "CCCCCCCCCCCCC1CO1", "note": "(stereo not given)", "activity change, negative = inhibition": "3.57% (inactive)"},
      {"molecule": "Cc1ccccc1C(=O)N1CC/C(=N\\OS(=O)(=O)O)c2ccc(Cl)cc21", "activity change, negative = inhibition": "-1.28% (inactive)"},
      {"molecule": "COC(=O)CCC(=O)O", "activity change, negative = inhibition": "0.691% (inactive)"},
      {"molecule": "CCS(=O)(=O)CCn1c([N+](=O)[O-])cnc1C", "activity change, negative = inhibition": "8.92% [at 32.5 µM] (inactive)"},
      {"molecule": "C=CCOCC(O)CCl", "note": "(stereo not given)", "activity change, negative = inhibition": "0.552% (inactive)"},
      {"molecule": "Nc1cc(C(=O)O)ccc1Cl", "activity change, negative = inhibition": "1.37% (inactive)"},
      {"molecule": "O=CN1CCOCC1", "activity change, negative = inhibition": "-5.67% (inactive)"},
      {"molecule": "CCc1nccnc1C", "activity change, negative = inhibition": "4.72% (inactive)"},
      {"molecule": "N#CCCOCCOCCC#N", "activity change, negative = inhibition": "-0.655% (inactive)"},
      {"molecule": "CC(C)CCCC(C)CC=O", "note": "(stereo not given)", "activity change, negative = inhibition": "-2.51% (inactive)"},
      {"molecule": "CCC1COC(=O)O1", "note": "(stereo not given)", "activity change, negative = inhibition": "1.34% (inactive)"},
      {"molecule": "C=CCOc1c(Br)cc(C(C)(C)c2cc(Br)c(OCC=C)c(Br)c2)cc1Br", "activity change, negative = inhibition": "-11.8% (inactive)"},
      {"molecule": "CC(=O)Nc1ncc([N+](=O)[O-])s1", "activity change, negative = inhibition": "0.983% (inactive)"},
      {"molecule": "CCC(C)N", "note": "(stereo not given)", "activity change, negative = inhibition": "-5.78% (inactive)"},
      {"molecule": "O=C(O)c1c(Cl)ccc(Cl)c1Cl", "activity change, negative = inhibition": "-1.12% (inactive)"},
      {"molecule": "Nc1cc(Cl)cc(S(=O)(=O)O)c1O", "activity change, negative = inhibition": "19% [at 95 µM] (inactive)"},
      {"molecule": "Cc1oc(=O)oc1CN1CCN(c2cc3c(cc2F)c(=O)c(C(=O)O)c2n3C(C)S2)CC1", "note": "(stereo not given)", "activity change, negative = inhibition": "0% (inactive)"},
      {"molecule": "Cc1ccccc1C", "activity change, negative = inhibition": "-18.1% [at 95 µM] (inactive)"},
      {"molecule": "CCCCCCCC/C=C\\CCCCCCCC(=O)OC[C@@H](O)[C@H]1OC[C@H](O)[C@H]1O", "outcome": "inactive"},
      {"molecule": "C=CCOC(=O)c1ccc(C(=O)OCC=C)c(C(=O)OCC=C)c1", "activity change, negative = inhibition": "5.53% (inactive)"},
      {"molecule": "CC(C)C(=O)c1ccccc1", "activity change, negative = inhibition": "0.581% (inactive)"},
      {"molecule": "CNC(=O)C(c1ccccc1)c1ccccc1", "activity change, negative = inhibition": "-6.47% (inactive)"},
      {"molecule": "C=CC(C)(O)CC/C=C(\\C)CC", "note": "(stereo not given)", "activity change, negative = inhibition": "1.28% (inactive)"},
      {"molecule": "OC(CCN1CCCCC1)(c1ccccc1)c1ccccc1", "activity change, negative = inhibition": "4.23% (inactive)"},
      {"molecule": "O=C(O)/C=C/c1ccccc1", "outcome": "inactive"},
      {"molecule": "COC(OC)C(C)c1ccccc1", "note": "(stereo not given)", "activity change, negative = inhibition": "-2.7% (inactive)"},
      {"molecule": "CCCCC(CC)COC(=O)c1ccccc1", "note": "(stereo not given)", "activity change, negative = inhibition": "6.8% (inactive)"},
      {"molecule": "Nc1ccc(S(=O)(=O)NC(=O)c2ccccc2)cc1", "activity change, negative = inhibition": "10.6% [at 32.5 µM] (inactive)"},
      {"molecule": "Cc1cc(O)c2c(c1)C(=O)c1cccc(O)c1C2=O", "activity change, negative = inhibition": "0% (inactive)"},
      {"molecule": "Oc1ccccc1Cc1ccccc1O", "activity change, negative = inhibition": "-7.37% (inactive)"},
      {"molecule": "CCCCCCCCC(=O)OCC", "activity change, negative = inhibition": "-0.034% (inactive)"},
      {"molecule": "CCCCCC(=O)OCC", "activity change, negative = inhibition": "0.481% (inactive)"}
    ]}
  ]
}
